# Bioassay records from PubChem BioAssay.
# Pol beta inh: inhibitors of human DNA polymerase beta | P06746 | 1.3% of 340,000 active | AID 485314 | Potency, µM (doses to about 114 µM), for inactives: at the highest dose activity change, negative = inhibition, actives largely listed as inhibitors | Pol beta primer extension/strand displacement, fluorescence kinetic; note: % is set by controls: 0 for no effect and ±100 for the full control effect
#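 Kinetic readout of DNA synthesis with strand displacement by Pol beta. Compound and 10 nM enzyme sit 15 min at room temperature; 50 nM substrate starts the reaction, read immediately and at 10 min.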
# Pol kappa inh: DNA polymerase kappa (human) inhibition | purified Pol kappa, fluorescent DNA synthesis assay, 10 min | Potency, µM (titrated, usually from 107 µM), for the others: top-dose activity, negative = inhibition, usual class: inhibitors | 0.53% of 400,000 active | AID 588579; note: % is set by controls: 0 for no effect and ±100 for the full control effect
# Target sequence (Q9UBT6 whole entry, looked up): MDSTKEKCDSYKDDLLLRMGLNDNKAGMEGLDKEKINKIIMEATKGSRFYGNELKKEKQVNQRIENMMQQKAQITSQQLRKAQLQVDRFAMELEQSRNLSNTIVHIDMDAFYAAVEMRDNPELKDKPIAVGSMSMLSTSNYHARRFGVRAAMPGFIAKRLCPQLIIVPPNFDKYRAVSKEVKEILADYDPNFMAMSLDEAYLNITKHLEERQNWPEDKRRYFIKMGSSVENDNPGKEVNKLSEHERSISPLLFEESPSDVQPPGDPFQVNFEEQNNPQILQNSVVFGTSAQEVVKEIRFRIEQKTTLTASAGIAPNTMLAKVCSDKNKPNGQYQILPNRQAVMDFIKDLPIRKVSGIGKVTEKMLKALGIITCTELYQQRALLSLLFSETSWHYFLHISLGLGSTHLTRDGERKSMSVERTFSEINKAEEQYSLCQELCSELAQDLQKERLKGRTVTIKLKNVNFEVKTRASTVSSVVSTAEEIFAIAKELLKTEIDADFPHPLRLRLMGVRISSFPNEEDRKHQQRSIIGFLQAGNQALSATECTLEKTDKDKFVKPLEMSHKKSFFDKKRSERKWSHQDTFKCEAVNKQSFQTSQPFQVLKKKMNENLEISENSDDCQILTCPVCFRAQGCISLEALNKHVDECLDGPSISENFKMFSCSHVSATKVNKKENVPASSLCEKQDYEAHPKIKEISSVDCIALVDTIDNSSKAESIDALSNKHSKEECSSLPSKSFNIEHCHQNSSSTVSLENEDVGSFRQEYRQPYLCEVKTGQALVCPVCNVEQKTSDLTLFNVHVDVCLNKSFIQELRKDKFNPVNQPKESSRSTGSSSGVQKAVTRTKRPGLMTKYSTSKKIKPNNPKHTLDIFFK
#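 10 nM Pol kappa was preincubated with compounds for 15 min at room temperature. Reaction started with 50 nM (final) substrate. Fluorescence read kinetically at 0 and 10 min.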
# APE1 inh: inhibitors of human APE1 endonuclease; Potency, µM (highest dose often 65.8 µM), for the others: at the highest dose activity change, negative = inhibition, actives largely listed as inhibitors; 0.35% of 350,000 active; recombinant APE1, TAMRA/BHQ-2 abasic DNA cleavage fluorescence; AID 2517;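 note: plate controls were vehicle for no effect and reference inhibitor for full effect; nearly all actives have a fitted effect of over 55% in size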
#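 Activity was derived from the fluorescence gain between first and third kinetic reads (60 s intervals, ex 525/em 598 nm) after 50 nM THF-abasic TAMRA/BHQ-2 duplex was added to 0.75 nM APE1 preincubated 15 min with compound.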
# POLH inh: blocks human DNA polymerase eta activity; AID 588591; recombinant Pol eta, fluorescent DNA replication assay; 1.2% of 390,000 active; Q9Y253; Potency, µM (titrated, usually from 114 µM), for the others: at the top dose activity change, negative = inhibition, actives largely listed as inhibitors; note: % is set by controls: 0 for no effect and ±100 for the full control effect
#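 Pol eta (10 nM) was preincubated with compounds for 15 min at room temperature, after which fluorescent replication substrate (50 nM final) was added to start the reaction. Fluorescence was read kinetically at 0 and 10 min.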
# Pol iota inh: blocks human DNA polymerase iota activity | Pol iota fluorescent replication assay, 10 min | 1% of 390,000 active | Q9UNA4 | AID 588590 | Potency, µM (doses to about 115 µM), inactives show at the highest dose activity, negative = inhibition, most hits filed as inhibitors
#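 Fluorescent replication assay read twice, at 0 min and 10 min after adding 50 nM (final) substrate. Enzyme (10 nM) and compounds were first incubated 15 min at room temperature; enzyme-free buffer wells were negative controls.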
# GLS inh: inhibitors of human glutaminase (GLS); O94925; GLS enzymatic activity, qHTS titration; Potency, µM (titrated, usually from 45.5 µM), inactives show at the top dose activity change, negative = inhibition, usual class: inhibitors; 0.21% of 410,000 active; note: % is set by controls: 0 for no effect and ±100 for the full control effect
#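 hKGA in 45 mM KH2PO4 (pH 8.2), 0.02% Tween-20 with compound, then 1mM L-Glutamine (stock as added) plus glutamate oxidase/HRP/Amplex red coupling mix. Fluorescence read initially and after 30 min at RT; signal change reflects glutamate formation.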
# Numbers without * were called inactive; u = inconclusive; x = no result shown; ! = repeats disagree; [ ] = remark or other dose. Sampled rows, rich in hits. Any-hit rate of the full collection: about 2.4%. Calls come from the whole dose curve; as a rule, active = well fitted curve in the direction sought with a large enough effect; inconclusive = small, poorly fitted or top-dose-only effect, or another doubt; inactive = no such curve, though single readings can be large; an effect the other way counts as inactive or inconclusive. Potency is the fitted concentration of half-maximal effect.
SMILES,Pol beta inh,Pol kappa inh,APE1 inh,POLH inh,Pol iota inh,GLS inh
CC(=O)Nc1ccc(S(=O)(=O)/N=C2/NC(=O)/C(=C\c3ccco3)S2)cc1,10µM*,u,u,20µM*,u,-2.8%
Cc1ccc(-c2nc(-c3cc4cccc(OCc5ccc(F)cc5)c4oc3=O)no2)cc1,u,-1.1%,x,-17.1%,10.7%,-0.1%
Cc1cccc2c1-c1sc(C(=O)Nc3nccs3)cc1CO2,25.4%,-13.7%,-1.2%,-11.4%,-2.4%,-3.5%
Cc1ccc(NC(=O)c2ccc3c(c2)NC(=O)c2ccccc2S3)c(Cl)c1,u,8.6%,x,-24.9%,79.4µM*,0.1%
CC(C)c1ccc(S(=O)(=O)c2ccc(NN)cc2)cc1,2.9%,3.3%,-5.8%,-16.1%,-1.6%,u
CC(/C=N/n1c(-c2ccc(Cl)cc2)n[nH]c1=S)=C\c1ccco1,u,u,12.4%,17.8µM*,u,-10.9%
CCOc1ccc(NC(=O)c2ccc3c(SCC(=O)O)c4c(nc3c2)CCCC4)cc1,-2.1%,8.2%,-5.4%,u,40.8%,5.3%
COc1cc(NC(=O)C2CCCN(S(=O)(=O)c3ccc4c(c3)CCCN4C(C)=O)C2)cc(OC)c1 (stereo unspecified),3.2%,-15.1%,-13.9%,-10.4%,-1.7%,3.6%
COc1ccc(C(=O)Nc2ccccc2C(=O)O)cc1NC(=O)C(c1ccccc1)c1ccccc1,u,-19.2%,-3.1%,89.1µM*,7.0%,2.9%
CCOC(=O)COc1ccc(Br)cc1/C=C\c1[nH]c(=O)[nH]c(=O)c1[N+](=O)[O-],u,-4.0%,-4.3%,12.6µM*,89.1µM*,-9.0%
O=C(CSc1nnc(-c2ccc(OC(F)F)cc2)o1)NC(=O)NCc1ccco1,44.7µM*,-29.0%,u,u,79.4µM*,0.1%
Cc1nn(-c2ccccc2)nc1C(=O)Nc1ccc2[nH]ncc2c1,-26.9%,6.9%,-3.1%,-18.1%,3.4%,-5.8%
COc1ccc(-c2[nH]c(-c3ccccc3)nc2SCC(=O)NCc2ccco2)cc1OC,39.8µM*,-24.1%,-6.8%,u,u,-0.1%
Cn1cc(S(=O)(=O)N2CCCC2)cc1C(=O)Nc1ccc(C(F)(F)F)cc1,25.1µM*,-17.5%,x,-19.9%,u,-11.4%
Cc1nn(C(=O)c2cccnc2)c(C)c1Sc1ccc(Br)cc1,10.9%,-7.8%,-1.5%,-19.3%,8.8%,-4.5%
CCCCCCCCCCCCCCOc1ccc(C(=O)O)o1,x,11.9µM*,25.1µM*,x,x,x
O=C(O)c1cc2cccc([N+](=O)[O-])c2[nH]1,x,44.7µM*!,x,x,70.8µM*!,x
Cc1c(C(=O)N2CCN(C(=O)c3ccco3)CC2)oc2c(Cl)cccc12,x,-2.7%,3.0%,-13.8%,26.9%,6.3%
COC(=O)C1=C(N)Oc2cc(C)n(Cc3ccco3)c(=O)c2C1c1cccc(Cl)c1 (stereo unspecified),3.5%,-17.5%,6.5%,-15.0%,-3.2%,2.8%
COc1ccccc1C(C[N+](=O)[O-])c1c(N)n(C)c(=O)n(C)c1=O (stereo unspecified),9.6%,16.5%,-2.0%,-6.2%,21.4%,0.0%
COc1cccc2cc(C(=O)Oc3ccccc3)c(=O)oc12,89.1µM*,-12.8%,-8.7%,u,-0.2%,-3.6%
CCC(=O)[C@]12O[C@@]3(C4C(=O)OCCC41)N(Cc1ccccc1)C(C)=C(C(=O)OC)C(c1ccccc1)N3C2=O (stereo partly specified),x,x,14.1%[12.4 µM],x,x,x
O=C(NC1CCCC1)C(c1ccc(N2CCOCC2)cc1)N(Cc1ccccc1)C(=O)c1ccco1 (stereo unspecified),17.2%,-2.6%,-0.1%,-14.8%,9.4%,3.6%
COC(=O)Nc1ccc(S(=O)(=O)N2CCCCC2C(=O)NCc2ccco2)cc1 (stereo unspecified),16.8%,8.6%,2.8%,-1.9%,u,0.6%
O=C(CCc1ccccc1)NNC(=O)Nc1ccccc1,-15.3%,2.9%,-1.1%,-13.0%,7.6%,0.0%
SMILES,Pol beta inh,Pol kappa inh,APE1 inh,POLH inh,Pol iota inh,GLS inh
Cc1ccc2cccc(OCc3ccccc3)c2n1,14.0%,-2.1%,3.6%,1.7%,32.7%,23.2%
O=C(Nc1ccc(Cl)c(Cl)c1)Oc1ccc(NC(=O)c2ccco2)cc1,-15.4%,-15.3%,12.2%,5.2%,-10.5%,13.9%
Cc1ccc(N2CC(C(=O)Nc3nnc(SCc4ccccn4)s3)CC2=O)cc1 (stereo unspecified),17.5%,-8.7%,21.6%,-22.3%,24.2%,0.8%
O=C(Cn1sc2ccccc2c1=O)Nc1ccc(Cl)cc1,x,x,x,-18.9%,x,7.08µM*
CCOC(=O)C1C(c2ccccc2)NC(=S)NC1(C)O (stereo unspecified),24.8%,3.9%,17.3%,-19.1%,88.9%,2.82µM*
O=C(Cn1c(=O)oc2cc(S(=O)(=O)N3CCCC3)ccc21)N1CCN(C2CCCCC2)CC1,19.1%,5.1%,1.2%,-25.2%,7.4%,1.7%
Nc1ncc(Br)cc1N=Cc1ccccc1,39.8µM*,-27.8%,4.4%,-23.9%,10µM*,-8.4%
O=C(Cn1sc2ccccc2c1=O)Nc1ccc(F)cc1,x,x,x,-3.7%,x,u
Cc1ccc(C(=O)N/N=C/c2cn(Cc3ccccc3)c3ccccc23)cn1,1.3%,5.7%,12.6%,-15.1%,-5.6%,-6.0%
Cc1ccc(CCNC(=O)c2cccc(NC3=NC4CS(=O)(=O)CC4S3)c2)cc1 (stereo unspecified),-13.3%,-0.2%,15.9%,-6.5%,10.9%,11.5%
Cc1[nH]nc2c1C(c1ccc(-c3ccccc3C#N)o1)C(C#N)=C(N)O2 (stereo unspecified),56.2µM*,4.0%,0.4%,4.4%,10.4%,18.4%
COc1ccc(C(=O)COC(=O)c2cc(C)no2)c(OC)c1,x,-40.7%,-7.1%,u,50.1µM*,7.7%
Cc1cccc(Oc2cc([N+](=O)[O-])cc3c2C(=O)Nc2ccccc2O3)c1,u,-17.5%,u,u,79.4µM*,-0.6%
O=C(COc1ccc(Cl)cc1)Nc1ccc2c(c1)C(=O)NC2=O,-17.4%,8.5%,26.7%,-14.1%,-8.4%,-2.4%
Oc1ccc(N=C/C=C/c2ccc(Br)cc2)cc1-c1nc2ccccc2s1,12.6µM*,x,-7.1%,x,x,x
O=C(Nc1cccc(Cl)c1)c1cccc(N2C(=O)C3CC=CCC3C2=O)c1 (stereo unspecified),15.8µM*,-17.9%,u,-20.9%,u,u
COc1ccccc1-c1ccc(/C=C2/C=C(C)OC2=O)o1,-3.2%,-26.8%,-1.3%,-15.8%,u,2.5%
Cc1cc(C(=O)OCC(=O)N2CC(=O)Nc3ccccc32)no1,12.4%,-0.6%,0.2%,-12.1%,56.0%,-14.8%
COC(=O)C1CC2=C(CCC2=O)N(c2ccccc2)C1=O (stereo unspecified),x,-8.0%,x,-21.4%,48.3%,2.4%
CC(=O)c1cccc(NC(=O)COC(=O)c2ccc(S(C)(=O)=O)c([N+](=O)[O-])c2)c1,10.0%,-5.3%,-0.3%,79.4µM*,u,-1.8%
